Data on 36 compounds can be found in PubChem BioAssay (Tox21).

For assay [1], the target named is Acetylcholinesterase (Homo sapiens) (UniProt P22303). Description: Acetylcholinesterase (AChE) small molecule antagonists: colormetric cell-based qHTS assay (AID 1347395). Further: nearly all actives have a fitted effect of over 30% in size. In a few lines: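 In this cell-based qHTS, attached SH-SY5Y cells were treated with test chemicals for 30 min, after which acetylthiocholine hydrolysis was followed by DTNB colour development over 90 min at 37 C.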
Acetylcholinesterase (Homo sapiens), sequence (P22303 whole entry, looked up): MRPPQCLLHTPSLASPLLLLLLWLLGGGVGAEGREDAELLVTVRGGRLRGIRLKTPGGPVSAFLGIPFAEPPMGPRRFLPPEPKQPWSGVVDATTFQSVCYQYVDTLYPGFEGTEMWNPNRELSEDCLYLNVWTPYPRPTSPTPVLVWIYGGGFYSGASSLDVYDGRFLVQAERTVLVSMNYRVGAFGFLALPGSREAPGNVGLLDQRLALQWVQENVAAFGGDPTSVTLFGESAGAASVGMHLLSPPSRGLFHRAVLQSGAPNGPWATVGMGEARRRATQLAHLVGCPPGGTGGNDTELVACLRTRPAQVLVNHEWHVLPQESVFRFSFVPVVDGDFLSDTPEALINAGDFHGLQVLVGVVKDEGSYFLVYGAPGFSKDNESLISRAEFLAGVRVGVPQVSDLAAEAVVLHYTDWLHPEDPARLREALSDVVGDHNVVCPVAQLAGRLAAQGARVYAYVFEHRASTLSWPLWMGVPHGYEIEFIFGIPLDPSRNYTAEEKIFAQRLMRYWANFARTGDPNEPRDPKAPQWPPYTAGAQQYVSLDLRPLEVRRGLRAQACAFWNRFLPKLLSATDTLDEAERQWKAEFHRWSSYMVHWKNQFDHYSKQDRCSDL

For assay [2] the target is unchanged. Description: Acetylcholinesterase (AChE) small molecule antagonists: enzyme-based qHTS assay (AID 1347397). Further: nearly all actives have a fitted effect of over 55% in size. Further: potency means the concentration at half of the fitted maximal effect. The note with it: Potency: AChE enzyme activity inhibition; outcome: AChE enzyme activity inhibition. In a few lines:
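Compound or DMSO vehicle was pin-transferred onto recombinant human AChE (50 mU/mL as dispensed) and left 30 min at room temperature. Acetylthiocholine with DTNB then started the reaction, read colorimetrically 10 min later.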
A general note: Quantitative high-throughput screening tests each substance at several concentrations.

For assay [3] the target is unchanged. The assay is described as follows: Acetylcholinesterase (AChE) small molecule antagonists: fluorescence cell-based qHTS assay (AID 1347398). Further: nearly all actives have a fitted effect of over 50% in size. The note with it: Potency: AChE activity; outcome: AChE activity. In a few lines:
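Using neuroblastoma SH-SY5Y cells as the enzyme source, test chemicals are preincubated 30 min at 37 C; AChE-driven acetylthiocholine cleavage is then quantified by thiocholine-dependent Thiolite Green fluorescence after 40 min at room temperature.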

The target is the same in assay [4]. Description: Acetylcholinesterase (AChE) small molecule antagonists: enzyme-based qHTS assay with human liver microsomes (AID 1347399). Further: nearly all actives have a fitted effect of over 60% in size. Conditions: Potency: qHTS inhibition; outcome: qHTS inhibition. In a few lines: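 Recombinant human AChE (50 mU/mL in the enzyme mix) and human liver microsomes (0.25 mg/mL final) were preincubated with compound and NADPH (0.25 mg/mL final) for 30 min at 37 C. Acetylthiocholine/DTNB was then added; thiocholine was read colorimetrically after 10 min at room temperature.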

Molecules are shown by their SMILES. Values joined by “and” are separate entries in the source; they are usually repeats but may differ in a detail not shown here. Equal entries are not always repeated. Inconclusive results are not listed. Active and inactive are the calls of the source. The call rests on the fitted dose curve.

Take `CCCCCSCCCCC`: the Potency entry in assay [1], in assay [2], in assay [3] and in assay [4] was “inactive” throughout.

With `CC1=CC(C)C(C=O)CC1` (centres undefined), the Potency entry in assay [1], in assay [2], in assay [3] and in assay [4] was “inactive” throughout.

Take `ClCCCl`: the Potency entry in assay [1], in assay [2], in assay [3] and in assay [4] was “inactive” throughout.

Regarding `Cc1ccccc1C(=O)N1CC/C(=N\OS(=O)(=O)O)c2ccc(Cl)cc21`, the Potency entry in assay [1], in assay [2], in assay [3] and in assay [4] was “inactive” in each case.

Consider `O=C(O)c1ccccc1-n1cc(C(=O)O)c(=O)c2cc(Nc3c(F)cc(F)cc3Cl)c(Cl)cc21`, for which the Potency result in assay [1], in assay [2], in assay [3] and in assay [4] was “inactive” in each case.

As to `CCCCOCCOCCSC#N`, the Potency result in assay [1], in assay [2], in assay [3] and in assay [4] was “inactive” throughout.

On to `Nc1c(I)cc(I)c(C(=O)N(CCC(=O)O)c2ccccc2)c1I`, for which the Potency entry in assay [1], in assay [2], in assay [3] and in assay [4] was “inactive” each time.

Regarding `COC(OC)OC`, the Potency result in assay [1], in assay [2], in assay [3] and in assay [4] was “inactive” each time.

As for `CCCCCCCCCCOC(=O)c1ccccc1C(=O)OCCCCCCCC`, the Potency entry in assay [1], in assay [2], in assay [3] and in assay [4] was “inactive” throughout.

Regarding `C=CN1CCCC1=O`, the Potency entry in assay [1], in assay [2], in assay [3] and in assay [4] was “inactive” in each case.

On to `C[C@@H](O[C@H]1OCCN(Cc2n[nH]c(=O)[nH]2)[C@H]1c1ccc(F)cc1)c1cc(C(F)(F)F)cc(C(F)(F)F)c1`, for which the Potency entry in assay [1], in assay [2], in assay [3] and in assay [4] was “inactive” in each case.

For `CC(C)c1cccc(C(C)C)c1`, the Potency result in assay [1], in assay [2], in assay [3] and in assay [4] was “inactive” each time.

In the case of `CC(=O)c1ccc(OCC(=O)N2CCCCC2)cc1`, the Potency entry in assay [1], in assay [2], in assay [3] and in assay [4] was “inactive” throughout.

Take `Cc1ccc(S(=O)(=O)Oc2ccc(N=Nc3ccc(-c4ccc(N=Nc5c(O)ccc6cc(S(=O)(=O)O)cc(S(=O)(=O)O)c56)c(C)c4)cc3C)cc2)cc1`: the Potency entry in assay [1], in assay [3] and in assay [4] was “inactive” throughout. Also, the Potency in assay [2] is 8.97 µM (active) and 4.12 µM (active).

As to `NS(=O)(=O)c1ccc(N2CCCCS2(=O)=O)cc1`, the Potency result in assay [1], in assay [2], in assay [3] and in assay [4] was “inactive” throughout.

On to `C/C=C(/C(=C/C)c1ccc(O)cc1)c1ccc(O)cc1`, for which the Potency entry in assay [1], in assay [2], in assay [3] and in assay [4] was “inactive” each time.

As to `Clc1sc(Cl)c(Cl)c1Cl`, the Potency entry in assay [1], in assay [2], in assay [3] and in assay [4] was “inactive” throughout.

As to `COc1cc2c(cc1OC)-c1cc(=Nc3c(C)cc(C)cc3C)n(C)c(=O)n1CC2`, the Potency entry in assay [1], in assay [2], in assay [3] and in assay [4] was “inactive” each time.

With `O=C1CCCCCCCCCCOCCCCO1`, the Potency result in assay [1], in assay [2], in assay [3] and in assay [4] was “inactive” throughout.

On to `O=C(Nc1ccccc1SSc1ccccc1NC(=O)c1ccccc1)c1ccccc1`, for which the Potency result in assay [1], in assay [2], in assay [3] and in assay [4] was “inactive” each time.

For the compound `CCCCCCCCCCCCCCCC(=O)OCC`, the Potency result in assay [1], in assay [2], in assay [3] and in assay [4] was “inactive” throughout.

Take `CC(C)NC(=O)c1ccccc1N`: the Potency result in assay [1], in assay [2], in assay [3] and in assay [4] was “inactive” throughout.

Consider `CC(C)C(=O)OCCOc1ccccc1`, for which the Potency result in assay [1], in assay [2], in assay [3] and in assay [4] was “inactive” in each case.

As to `c1ccc2[nH]c(-c3cscn3)nc2c1`, the Potency entry in assay [1], in assay [2], in assay [3] and in assay [4] was “inactive” throughout.

Take `COc1ccc(N)c(OC)c1`: the Potency result in assay [1], in assay [2], in assay [3] and in assay [4] was “inactive” throughout.

As to `O=C1CCCc2ccccc21`, the Potency entry in assay [1], in assay [2], in assay [3] and in assay [4] was “inactive” in each case.

Regarding `C#CCN(C)Cc1ccccc1`, the Potency result in assay [1], in assay [2], in assay [3] and in assay [4] was “inactive” each time.

As for `CC(=O)N[C@H]1[C@H]([C@H](O)[C@H](O)CO)OC(C(=O)O)=C[C@@H]1N=C(N)N`, the Potency entry in assay [1], in assay [2], in assay [3] and in assay [4] was “inactive” each time.

On to `CN(C)Cc1cc(C(C)(C)C)c(O)c(C(C)(C)C)c1`, for which the Potency result in assay [1], in assay [2], in assay [3] and in assay [4] was “inactive” in each case.

Regarding `CCCc1nc2c(C)cc(-c3nc4ccccc4n3C)cc2n1Cc1ccc(-c2ccccc2C(=O)O)cc1`, the Potency entry in assay [1], in assay [2], in assay [3] and in assay [4] was “inactive” each time.

Consider `OC(CCl)CCl`, for which the Potency result in assay [1], in assay [2], in assay [3] and in assay [4] was “inactive” in each case.

For the compound `CC(CO)(CO)CO`, the Potency result in assay [1], in assay [2], in assay [3] and in assay [4] was “inactive” in each case.

On to `Cc1c2ccccc2c(C)c2c1ccc1ccccc12`, for which the Potency entry in assay [1], in assay [2], in assay [3] and in assay [4] was “inactive” each time.

As to `COc1nc(N)nc2nc[nH]c12`, the Potency entry in assay [1], in assay [2], in assay [3] and in assay [4] was “inactive” in each case.

Consider `CCCCC(CC)C(=O)O` (centres undefined), for which the Potency result in assay [1], in assay [2], in assay [3] and in assay [4] was “inactive” throughout.

Take `O=S(=O)(O)c1ccc2cc(O)ccc2c1`: the Potency result in assay [1], in assay [2], in assay [3] and in assay [4] was “inactive” in each case.
